Results filed as inconclusive are left out. Active and inactive are the calls of the source. Unless noted, the call rests on the fitted dose curve.
experiment: Dual reporter qHTS for antagonist of Pregnane X Receptor (hPXR) against the NCATS DSHEA and TCM libraries: Fluorescence Readout (AID 1920061; active means well fitted curve in the direction sought with a large enough effect; further: 0% is about no effect); conditions: PXR dual reporter cells, antagonist mode; series mostly up to 40 µM
Procedure, shortened: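 Antagonist mode: rifampicin 2 uM final co-added with compounds to hPXR-LucHepG2 cells for 24 h at 37C. Viability by CellTiter-Fluor, Ex/Em 405/540 nm, 1 h; reporter by ONE-Glo luminescence.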

SMILES | outcome
O=C(O)CC(O)(CC(=O)O)C(=O)O | inactive
CC(=O)C1=C(O)C=C2Oc3c(C(C)=O)c(O)c(C)c(O)c3[C@]2(C)C1=O | inactive
CCCCCCCCCC(=O)O | inactive
C=C1[C@H]2CC[C@H](C(=O)O)[C@@]23CC[C@H](C3)C1(C)C | inactive

experiment: qHTS drug screen for cell cycle checkpoint inhibitors in PARPi-resistant BRCA-mutant ovarian cancer cell lines. (AID 1963452); conditions: PEO1/OlaR viability, CellTiter-Glo luminescence, 96 h; stronger effect = lower value
Procedure, shortened: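 PEO1, PEO4 and PEO1/OlaR ovarian cancer cells, 600 per well, exposed 96 h at 37C to a dilution series. Viability read by CellTiter-Glo luminescence, normalized to DMSO and empty wells; activity summarized as Z-AUC.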

SMILES | Z-AUC
O=C(O)C1=CO[C@@H](O[C@@H]2O[C@H](CO)[C@@H](O)[C@H](O)[C@H]2O)[C@@H]2C(CO)=CC[C@H]12 | 1.4 (inactive)
O=C(NCC(=O)N1CCCC1)Nc1ccc2cnccc2c1 | -0.618 (inactive)
CN1CCN(C2CCN(C(=O)Nc3cc(Oc4ccc(NC(=O)C5(C(=O)Nc6ccc(F)cc6)CC5)c(F)c4)ccn3)CC2)CC1 | 0.53 (inactive)
COCC(=O)NC/C=C/c1ccc2ncnc(Nc3ccc(Oc4ccc(C)nc4)c(C)c3)c2c1 | -0.178 (inactive)
Cc1nc(-c2cn3c(n2)-c2ccc(-c4cnn(C(C)(C)C(N)=O)c4)cc2OCC3)n(C(C)C)n1 | -1.26 (inactive)
O=C(c1c(F)ccc(NS(=O)(=O)N2CC[C@@H](F)C2)c1F)c1c[nH]c2ncc(-c3cnc(C4CC4)nc3)cc12 | -0.0874 (inactive)
CC[C@@H](C)Nc1cc(C(=O)NC2CC3CCC(C2)N3c2ccc(C(=O)C3CC3)cn2)c(C)cc1C(N)=O (stereo partly drawn) | -1.08 (inactive)
O=C(Nc1ccnc(NC(=O)C2CC2)c1)c1c(Cl)cccc1Cl | -1.13 (inactive)
O=c1[nH]c([C@@H]2CCCN2)nc2c1oc1ccc(Cl)cc12 | 0.967 (inactive)
OC(c1ccc(-c2ccc(CN3CCN(Cc4ccncc4)CC3)cc2)c(F)c1)(C(F)(F)F)C(F)(F)F | -1.4 (inactive)
C1=C/COCc2cc(ccc2OCCN2CCCC2)Nc2nccc(n2)-c2cccc(c2)COC/1 | -1.05 (inactive)
C=CC(=O)Nc1cccc(Nc2nc(Nc3ccc(OCCOC)cc3)ncc2F)c1 | -0.82 (inactive)
COc1ccc(CNc2nc(N(CCO)CCO)nc3c2ncn3C(C)C)cc1 | -0.772 (inactive)
COc1c(C)cc(NC(=O)c2nn(Cc3ccc(F)cc3)c3c2CN(C(=O)c2ccc[nH]2)C[C@]3(C)C(N)=O)cc1C | -0.421 (inactive)
CN1CC[C@@H](c2c(O)cc(O)c3c(=O)cc(-c4ccc(C(F)(F)F)cc4Cl)oc23)[C@@H]1CO | -0.123 (inactive)
Cc1cc(-c2cc(OC(=O)c3ccccc3)ccc2Cl)cc2nnc(Nc3ccc(OCCN4CCCC4)cc3)nc12 | -0.528 (inactive)
Cc1c(NC(=O)c2cc3c(s2)CCCC3)cccc1-c1cn(C)c(=O)c(Nc2ccc(C3C(=O)N(C)CCN3C)cc2)n1 (stereo not drawn) | 1.18 (inactive)
CCn1nc(C2CCN(C(=O)CCO)CC2)nc1-c1cnc(N)c(-c2nnc(C(C)(C)C)o2)n1 | 0.285 (inactive)
COc1ccc2nc3n[nH]c(C)c3c(NCCOCCO)c2c1 | -0.331 (inactive)
CCCc1cc(C)[nH]c(=O)c1CNC(=O)c1cc(-c2ccc(N3CCN(C(C)C)CC3)nc2)cc2c1cnn2C(C)C | 0.233 (inactive)
CCN(c1cc(-c2ccc(CN3CCOCC3)cc2)cc(C(=O)NCc2c(C)cc(C)[nH]c2=O)c1C)C1CCOCC1 | 0.506 (inactive)
COc1cc2c(cc1OCCCN1CCCC1)N=C(N)C21CCC1 | -0.834 (inactive)
C=CC(=O)N1CCC(Oc2cc3c(Nc4ccc(Cl)c(Cl)c4F)ncnc3cc2OC)CC1 | -0.983 (inactive)
CS(=O)(=O)c1ccc(Oc2cc(F)cc(C#N)c2)c2c1[C@H](O)C(F)(F)C2 | 1.42 (inactive)
COC1CCN(C(=O)c2cc(Cc3n[nH]c(=O)c4ccccc34)ccc2F)CC1 | 0.585 (inactive)
O=C(Nc1cccnc1)c1cc(-c2ccnc(F)c2)ccc1OCc1ccccc1 | -0.389 (inactive)

same assay, conditions: PEO1/OlaR viability, CellTiter-Glo luminescence, 96 h; measured here: PEO1 parental Z-AUC; stronger effect = lower value

SMILES | Z-AUC
O=C(O)C1=CO[C@@H](O[C@@H]2O[C@H](CO)[C@@H](O)[C@H](O)[C@H]2O)[C@@H]2C(CO)=CC[C@H]12 | 1.85
O=C(NCC(=O)N1CCCC1)Nc1ccc2cnccc2c1 | -0.349
CN1CCN(C2CCN(C(=O)Nc3cc(Oc4ccc(NC(=O)C5(C(=O)Nc6ccc(F)cc6)CC5)c(F)c4)ccn3)CC2)CC1 | 0.13
COCC(=O)NC/C=C/c1ccc2ncnc(Nc3ccc(Oc4ccc(C)nc4)c(C)c3)c2c1 | -0.29
Cc1nc(-c2cn3c(n2)-c2ccc(-c4cnn(C(C)(C)C(N)=O)c4)cc2OCC3)n(C(C)C)n1 | -0.764
O=C(c1c(F)ccc(NS(=O)(=O)N2CC[C@@H](F)C2)c1F)c1c[nH]c2ncc(-c3cnc(C4CC4)nc3)cc12 | 0.401
CC[C@@H](C)Nc1cc(C(=O)NC2CC3CCC(C2)N3c2ccc(C(=O)C3CC3)cn2)c(C)cc1C(N)=O (stereo partly drawn) | -1.13
O=C(Nc1ccnc(NC(=O)C2CC2)c1)c1c(Cl)cccc1Cl | -0.966
O=c1[nH]c([C@@H]2CCCN2)nc2c1oc1ccc(Cl)cc12 | 1.19
OC(c1ccc(-c2ccc(CN3CCN(Cc4ccncc4)CC3)cc2)c(F)c1)(C(F)(F)F)C(F)(F)F | -0.566
C1=C/COCc2cc(ccc2OCCN2CCCC2)Nc2nccc(n2)-c2cccc(c2)COC/1 | -1.19
C=CC(=O)Nc1cccc(Nc2nc(Nc3ccc(OCCOC)cc3)ncc2F)c1 | -1.21
COc1ccc(CNc2nc(N(CCO)CCO)nc3c2ncn3C(C)C)cc1 | -0.866
COc1c(C)cc(NC(=O)c2nn(Cc3ccc(F)cc3)c3c2CN(C(=O)c2ccc[nH]2)C[C@]3(C)C(N)=O)cc1C | -0.262
CN1CC[C@@H](c2c(O)cc(O)c3c(=O)cc(-c4ccc(C(F)(F)F)cc4Cl)oc23)[C@@H]1CO | 0.298
CCCC1(CCC)CCC2(CCN(CCCN(CC)CC)C2)CC1 | -2.03
Cc1cc(-c2cc(OC(=O)c3ccccc3)ccc2Cl)cc2nnc(Nc3ccc(OCCN4CCCC4)cc3)nc12 | 0.132
Cc1c(NC(=O)c2cc3c(s2)CCCC3)cccc1-c1cn(C)c(=O)c(Nc2ccc(C3C(=O)N(C)CCN3C)cc2)n1 (stereo not drawn) | 0.426
CCn1nc(C2CCN(C(=O)CCO)CC2)nc1-c1cnc(N)c(-c2nnc(C(C)(C)C)o2)n1 | 0.385
COc1ccc2nc3n[nH]c(C)c3c(NCCOCCO)c2c1 | 0.387
CCCc1cc(C)[nH]c(=O)c1CNC(=O)c1cc(-c2ccc(N3CCN(C(C)C)CC3)nc2)cc2c1cnn2C(C)C | 0.123
CCN(c1cc(-c2ccc(CN3CCOCC3)cc2)cc(C(=O)NCc2c(C)cc(C)[nH]c2=O)c1C)C1CCOCC1 | 0.489
COc1cc2c(cc1OCCCN1CCCC1)N=C(N)C21CCC1 | -0.0136
C=CC(=O)N1CCC(Oc2cc3c(Nc4ccc(Cl)c(Cl)c4F)ncnc3cc2OC)CC1 | -1.08
CS(=O)(=O)c1ccc(Oc2cc(F)cc(C#N)c2)c2c1[C@H](O)C(F)(F)C2 | 1.01
COC1CCN(C(=O)c2cc(Cc3n[nH]c(=O)c4ccccc34)ccc2F)CC1 | -0.393
O=C(Nc1cccnc1)c1cc(-c2ccnc(F)c2)ccc1OCc1ccccc1 | -0.74
COc1cc(N2CCC(N3CCN(C)CC3)CC2)ccc1Nc1ncc(Cl)c(Nc2ccccc2P(C)(C)=O)n1 | -1.53

From PubChem BioAssay (NCATS)
